Shown is part of a subset that was picked to be rich in hits.
HT1080-NT tox: kills 2HG-producing HT-1080-NT fibrosarcoma cells; HT-1080-NT fibrosarcoma viability, CellTiter-Glo ATP luminescence, 48 h; AID 686970; Potency, µM (titrated, usually from 46.1 µM), actives largely listed as cytotoxic; actives 1.6% (n = 360,000);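 further: NT is the 2HG producing partner of a matched IDH1 knockdown line; nearly all actives have a fitted effect of over 55% in size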
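Luminescent CellTiter-Glo readout after 48 hours of compound exposure at 37 degrees C defined viability of HT-1080-NT cells. Activity was normalized to DMSO wells and cell-free media wells; concentration-response curves were fitted and assigned curve classes.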
IL1B secr inh: blocks inflammasome-driven IL-1 beta release; THP-1 LPS/ATP IL-1B secretion, AlphaLISA, 16 h; hits give low values; activity change, % at 57.5 µM; actives 4.7% (n = 360,000); AID 743279; in the data active means activity change below about -50%; inconclusive means mostly about -30% to -49%
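THP-1 cells pretreated 1 hr with compounds (up to 57.5 uM final), then stimulated with LPS (250 ng/mL final) plus ATP (1.25 mM final); secreted IL-1B measured by AlphaLISA after 16 hr, decreased signal indicating inhibition.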
TDP1 cell CPT: growth inhibition of DT40 Tdp1-/-;hTDP1 cells with camptothecin (screen for TDP1 inhibitors). actives 12% (n = 420,000). Potency, µM (top dose mostly 46.2 µM), actives largely listed as inhibitors. chicken DT40 Tdp1-/-;hTDP1 cells + 20 nM CPT, ATP luminescence, 48 h; further: nearly all actives have a fitted effect of over 55% in size
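Cell growth measured by CellTiter-Glo luminescence after a minimum 48 h, 37 C compound exposure with 20 nM CPT in Tdp1-knockout DT40 cells stably expressing hTDP1, seeded 400/well; qHTS titration format.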
HT1080 IDH1KD tx: HT-1080 IDH1 knockdown cell toxicity (counter line) | HT-1080 IDH1 knockdown viability, ATP luminescence, 48 h | Potency, µM (titrated, usually from 46.1 µM), hits mostly cytotoxic | actives 2% (n = 360,000) | AID 686971
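HT-1080-IDH1KD cells (IDH1 knocked down), 750/well in RPMI with 5% FBS, treated with compound 48 h at 37 degrees C. Viability by CellTiter-Glo luminescence, normalised to DMSO and no-cell wells; concentration-response curves classed.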
12-LOX inh: inhibitors of human 12S-lipoxygenase ALOX12; Potency, µM (series often up to 108 µM), usual class: inhibitors; actives 1.1% (n = 580,000); AID 1671190; purified 12hLO, xylenol orange hydroperoxide absorbance
Target sequence (P18054 whole entry, looked up): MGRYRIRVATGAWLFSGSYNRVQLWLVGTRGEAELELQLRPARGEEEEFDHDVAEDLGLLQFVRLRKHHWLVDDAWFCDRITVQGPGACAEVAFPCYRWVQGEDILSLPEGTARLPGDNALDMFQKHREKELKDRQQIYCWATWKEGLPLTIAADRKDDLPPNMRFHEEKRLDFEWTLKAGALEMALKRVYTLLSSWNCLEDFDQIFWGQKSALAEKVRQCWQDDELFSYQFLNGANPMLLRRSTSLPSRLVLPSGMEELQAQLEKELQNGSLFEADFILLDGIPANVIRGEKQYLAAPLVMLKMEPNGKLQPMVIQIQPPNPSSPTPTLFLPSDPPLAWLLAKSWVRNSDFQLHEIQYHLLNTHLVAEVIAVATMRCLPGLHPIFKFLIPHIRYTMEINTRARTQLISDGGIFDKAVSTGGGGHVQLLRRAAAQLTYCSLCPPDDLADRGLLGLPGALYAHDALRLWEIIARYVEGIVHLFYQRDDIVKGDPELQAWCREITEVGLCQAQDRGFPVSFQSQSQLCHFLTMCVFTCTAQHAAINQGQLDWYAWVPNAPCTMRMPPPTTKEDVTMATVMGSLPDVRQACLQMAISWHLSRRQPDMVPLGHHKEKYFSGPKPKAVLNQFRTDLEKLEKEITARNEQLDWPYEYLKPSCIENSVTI
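Hydroperoxide product was detected by ferrous iron/xylenol orange as the 573 to 405 nm absorbance ratio. Arachidonic acid at 40 uM (final) was turned over for 30 min at room temperature by 150 nM human 12hLO, pH 7.0 Hepes buffer, after 15 min compound preincubation.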
DT40 TDP1 no CPT: qHTS for Inhibitors of human tyrosyl-DNA phosphodiesterase 1 (TDP1): qHTS in cells in absence of CPT; DT40 Tdp1-/- hTDP1 cells, no CPT, ATP luminescence, 48 h; Potency, µM (top dose mostly 46.2 µM), most hits filed as inhibitors; actives 15% (n = 420,000); further: nearly all actives have a fitted effect of over 55% in size
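Growth of hTDP1-complemented DT40 Tdp1-knockout cells is measured by ATP luminescence after at least 48 hr compound exposure at 37 °C, with DMSO substituting for the 20 nM CPT used in the parallel screen.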
Of the large screens only hits and unclear results are named; the others gave an inactive call. Unless noted, the call rests on the fitted dose curve; in most records, active means well fitted curve in the direction sought with a large enough effect; inconclusive means small, poorly fitted or top-dose-only effect, or another doubt; inactive means no such curve, though single readings can be large; an effect the other way counts as inactive or inconclusive.

Cc1cccc(NC(=S)N(Cc2ccc(Cl)cc2)Cc2ccc(C(=O)O)cc2)c1	none
Cc1ccccc1OCC(=O)OCC(=O)Nc1ncc(Cl)c(C)c1Cl	12-LOX inh 8.9µM
Cc1ccc(Oc2ccc(S(=O)(=O)N3CCOCC3)cc2C(N)=O)c(-n2nc3ccccc3n2)c1	HT1080-NT tox inconclusive, TDP1 cell CPT 3.66µM, HT1080 IDH1KD tx 4.11µM, DT40 TDP1 no CPT 4.11µM
Cc1ccc(C(=O)N2CCN(c3cc(C(F)(F)F)ncn3)CC2)s1	none (no result: HT1080-NT tox, IL1B secr inh, TDP1 cell CPT, HT1080 IDH1KD tx, DT40 TDP1 no CPT)
CC1(C)Oc2ccc3ccc(=O)oc3c2/C(=C/Nc2cccc(O)c2)C1=O	HT1080-NT tox inconclusive, IL1B secr inh -83.6, TDP1 cell CPT inconclusive, HT1080 IDH1KD tx inconclusive, 12-LOX inh inconclusive, DT40 TDP1 no CPT 20.6µM
CS(=O)(=O)N1CCC(C(=O)Nc2ccc(F)c(Cl)c2)CC1	DT40 TDP1 no CPT inconclusive
Cc1ccc(NC(=O)C2(c3cccs3)CCOCC2)cc1Cl	TDP1 cell CPT 26µM, DT40 TDP1 no CPT inconclusive (no result: HT1080-NT tox, IL1B secr inh, HT1080 IDH1KD tx)
CCN1C(C(=O)c2ccccc2)=C(OC(=O)c2ccccc2OC)c2ccccc2S1(=O)=O	TDP1 cell CPT 4.6µM, DT40 TDP1 no CPT 3.3µM (no result: HT1080-NT tox, IL1B secr inh, HT1080 IDH1KD tx)
Cc1nnc(SCC(=O)Nc2cc(S(C)(=O)=O)ccc2Cl)n1Cc1ccccc1	none
COc1ccccc1-n1cc(-c2ccc([N+](=O)[O-])cc2)[nH]c1=S	DT40 TDP1 no CPT inconclusive
CC1(c2ccc(Cl)cc2Cl)OCC(Cn2ccnc2)O1 (stereo not given)	HT1080-NT tox inconclusive, TDP1 cell CPT 21µM, HT1080 IDH1KD tx inconclusive, 12-LOX inh inconclusive, DT40 TDP1 no CPT 23µM
Clc1ccccc1CNC1=NCCNC12CCOCC2	none (no result: HT1080-NT tox, IL1B secr inh, TDP1 cell CPT, HT1080 IDH1KD tx, DT40 TDP1 no CPT)
CN(C)C[C@@H]1CN(c2ncccn2)C[C@H]1NC(=O)C1(C)CCOCC1	none (no result: HT1080-NT tox, IL1B secr inh, TDP1 cell CPT, HT1080 IDH1KD tx, DT40 TDP1 no CPT)
N#Cc1cn(-c2ccccc2)nc1C(=O)c1ccccc1	TDP1 cell CPT inconclusive, DT40 TDP1 no CPT 12µM
O=C(CN1C(=O)S/C(=C\c2ccc(C(=O)O)cc2)C1=O)Nc1ccccc1	none
Cc1ccc(NC(=O)C2CCN(S(C)(=O)=O)CC2)cc1Cl	IL1B secr inh -61.1
CC(C)n1ncc2c(C(=O)N3CCN(c4ccc(F)cc4)CC3)cc(-c3ccccc3)nc21	IL1B secr inh -58, TDP1 cell CPT inconclusive, 12-LOX inh inconclusive, DT40 TDP1 no CPT inconclusive
CCCc1cc(C(=O)N2CCC(n3nccc3NC(=O)c3ccc(OC)cc3)CC2)no1	none
N#Cc1ccc(CN2CCCC3(CCN(C(=O)c4ccncc4)CC3)C2)cc1	none (no result: HT1080-NT tox, IL1B secr inh, HT1080 IDH1KD tx)
Cc1ccc(Cl)cc1N1CCN(CCCNC(=O)c2ccc3nc(N4CCCCC4)sc3c2)CC1	TDP1 cell CPT 21µM, DT40 TDP1 no CPT 12µM (no result: HT1080-NT tox, IL1B secr inh, HT1080 IDH1KD tx)
COc1cccc2sc(N3CCN(C(=O)c4cccs4)CC3)nc12	TDP1 cell CPT inconclusive
Cn1c(=O)c2c(nc(CN3CCCCC3)n2CCCO)n(C)c1=O	none (no result: HT1080-NT tox, IL1B secr inh, TDP1 cell CPT, HT1080 IDH1KD tx, DT40 TDP1 no CPT)
O=C(Nc1ccc(CN2CCOCC2)cc1)c1ccc(-c2ccc(Br)cc2)o1	HT1080-NT tox 14µM, IL1B secr inh -79, TDP1 cell CPT 16µM, HT1080 IDH1KD tx inconclusive, DT40 TDP1 no CPT 18µM
CCC1=C(C(=O)OC)C(c2ccc(C)cc2)N2C(CC(=O)N3CCCC3)=CSC2=N1 (stereo not given)	none (no result: HT1080-NT tox, IL1B secr inh, TDP1 cell CPT, HT1080 IDH1KD tx, DT40 TDP1 no CPT)
CC(C)c1csc(CN2CCCC(CNC(=O)c3cccc4ccccc34)C2)n1 (stereo not given)	TDP1 cell CPT 16µM, DT40 TDP1 no CPT inconclusive
O=C(Cc1ccccc1)N1CCCC1c1ccccc1 (stereo not given)	TDP1 cell CPT 16µM, DT40 TDP1 no CPT inconclusive
O=C1NCc2ccccc2CC12CCN(Cc1cccc(F)c1F)CC2	none (no result: HT1080-NT tox, IL1B secr inh, TDP1 cell CPT, HT1080 IDH1KD tx, DT40 TDP1 no CPT)

Screening data from PubChem.
